Mtb betalactam = beta-lactam sensitization of Mtb H37Rv | AID 434955 | inhibition, % at 25 µM | M. tuberculosis H37Rv growth with meropenem, percent inhibition | 330,000 compounds, 0.27% hits; call rule not given here;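 further: growth measured after seven days incubation then overnight dye step; 0% = bacteria only wells and 100% = bacteria with antibiotic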
Mtb UGM inh = inhibitors of M. tuberculosis UDP-galactopyranose mutase | purified UGM, fluorescence polarization probe displacement | AID 504406 | 320,000 compounds, 0.06% hits | P9WIQ1 | inhibition, % at 10 µM; in the data active means inhibition above about 10%, passing the limit was not always enough; inconclusive means no clear call, values can overlap the other calls
Target sequence (P9WIQ1 whole entry, looked up): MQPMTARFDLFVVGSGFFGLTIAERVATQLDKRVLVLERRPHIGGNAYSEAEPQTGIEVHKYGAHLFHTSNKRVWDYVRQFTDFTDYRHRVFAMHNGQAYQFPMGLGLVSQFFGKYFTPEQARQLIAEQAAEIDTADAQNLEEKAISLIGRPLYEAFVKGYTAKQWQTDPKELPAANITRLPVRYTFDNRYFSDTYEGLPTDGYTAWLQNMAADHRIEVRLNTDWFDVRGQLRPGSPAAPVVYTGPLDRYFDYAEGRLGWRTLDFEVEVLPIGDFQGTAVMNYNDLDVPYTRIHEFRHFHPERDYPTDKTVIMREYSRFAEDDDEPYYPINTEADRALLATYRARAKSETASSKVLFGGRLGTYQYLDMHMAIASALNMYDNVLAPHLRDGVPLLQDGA
Vc quorum ag = quorum light induction in luxS cqsA deficient V. cholerae; AID 588436; activation, % at 18.7 µM; V. cholerae BH1578 lux reporter, luminescence, 6 h; 350,000 compounds, 0.16% hits; in the data active means activation mostly above about 9.7%, no sharp cut-off; inconclusive means no clear call, values can overlap the other calls; inactive means mostly below about 3.7%
MazF activator = increases E. coli MazEF RNase cleavage of RNA; P0AE70; FAM/BHQ RNA-DNA oligo cleavage fluorescence, 5 h; activation, % at 20 µM; 350,000 compounds, 0.32% hits; in the data active means activation above about 50%
Target sequence (P0AE70 whole entry, looked up): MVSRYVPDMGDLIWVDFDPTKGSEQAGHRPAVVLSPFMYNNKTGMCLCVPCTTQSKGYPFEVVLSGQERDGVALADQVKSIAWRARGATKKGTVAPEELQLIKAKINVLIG
Rv3671c inh = inhibits the M. tuberculosis serine protease Rv3671c; P9WHR9; inhibition, % at 5.96 µM; 320,000 compounds, 0.048% hits; AID 2606; in the data active means inhibition above about 38%;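 further: extracellular domain of Rv3671c used as enzyme; 0% = enzyme with DMSO and 100% = no enzyme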
FadD28 FP inh = M. tuberculosis FadD28 bisubstrate binding inhibition; FadD28 bisubstrate probe binding, fluorescence polarization; inhibition, % at 12.5 µM; 360,000 compounds, 0.22% hits; in the data active means inhibition above about 8.5%, passing the limit was not always enough; inconclusive means no clear call, values can overlap the other calls
An asterisk follows results filed as active; i = inactive; ? = inconclusive; . = not tested or not shown; + = active, no number. Compounds with a hit are over-represented: about 0.74% of the library has one in this group of screens.

SMILES | Mtb betalactam | Mtb UGM inh | Vc quorum ag | MazF activator | Rv3671c inh | FadD28 FP inh
CCN(CC)c1ccc(C=C2C(=O)OC3(CCCCC3)OC2=O)cc1 | 0 | 0 | i | -399 | -42 | -3
OC(c1cccc(CN2CCCCC2)c1)c1ncc(-c2ccccc2Cl)[nH]1 (stereo not given) | . | . | 0 | . | . | -3
O=C1NC(=S)SC1=Cc1cc(Br)ccc1O | . | . | . | -38 | . | 12*
CC1CN(C=O)CC(C)N1CCN1C(C)CN(C=O)CC1C (stereo not given) | . | . | i | -5 | . | 0
Cc1ccc(C(=O)NN2C(=O)/C(=C/c3cccn3C)SC2=S)cc1 | . | 7 | -1 | 9 | -10 | 13*
CNc1ncnc(Sc2nc(N)nc3nc[nH]c23)c1[N+](=O)[O-] | . | . | i | 6 | . | -2
COc1ccccc1N(CC(=O)NCCSCc1ccco1)S(=O)(=O)c1ccccc1 | -5 | 0 | -3 | 1 | 1 | -4
Cc1ccc(OCCC(=O)Nc2cc(S(=O)(=O)N3CCOCC3)ccc2N2CCCC2)cc1 | . | . | i | 1 | . | -8
COc1ccccc1N1C(=O)C2C(C(=O)c3ccccc3)=NN(c3ccc(Br)cc3)C2C1=O (stereo not given) | -1 | 11* | -1 | -89 | -9 | -3
COc1cc(/C=C2\SC(=S)N(CCCCC(=O)O)C2=O)ccc1OS(=O)(=O)c1ccc(C)cc1 | 46 | 4 | -1 | -22 | -12 | 24*
CC(=O)NC(c1ccc(F)c(F)c1)c1nc(-c2ccc(C)c(C)c2)cs1 (stereo not given) | . | . | 0 | . | . | -2
C=CCNc1nc(N2CCOCC2)c(C#N)c2c1CN(C)CC2 | -12 | -2 | i | 54* | -3 | 2
O=C(Nc1nc2ccccc2s1)C1CCN(S(=O)(=O)c2cc([N+](=O)[O-])ccc2Cl)CC1 | 99 | 2 | -2 | 0 | -30 | -1
Cc1cc(C)nc(NS(=O)(=O)c2ccc(NC(=O)c3cccs3)cc2)n1 | 8 | 1 | 4 | -10 | -3 | -3
COc1cc(OC)c(OC)cc1/C=C(\C#N)C(=O)NCc1cccs1 | -7 | -4 | -12 | 84* | . | 0
Cc1cccc(NC(=S)NNC(=O)c2csc3c2CCC(C)C3)c1 (stereo not given) | 22 | . | -2 | 1 | 3 | 14*
COc1ccccc1N=Cc1c(C)c(C#N)c2[nH]c3ccccc3n2c1=O | 100 | 1 | 0 | 143* | 4 | -2
Cc1c(N2C(=O)c3ccc(F)cc3C2=O)c(=O)n(-c2ccccc2)n1C | -7 | -1 | -2 | -5 | 1 | -1
COc1cccc(OC)c1C(=O)Nc1ccc(NC(=O)c2ccco2)cc1 | -8 | -1 | 4 | 10 | 0 | -3
N#CC1=C(N)N(c2ccccc2)C(c2ccco2)C1(C#N)C#N (stereo not given) | 23 | 1 | -6 | 4 | 6 | 15*
Cc1ccccc1S(=O)(=O)Cc1ccc(C(=O)N(C)C2CCCCC2)o1 | 0 | 4 | -2 | 10 | 4 | 1
CN(C)C=Nc1nonc1-c1ccccc1 | -7 | 0 | -1 | 8 | 4 | 1
O=C(N/C(=C/c1cccc(Br)c1)C(=O)N1CCOCC1)c1ccco1 | . | . | i | 4 | . | -1
CCC(=O)Nc1nnc(SCC(=O)Nc2ccc3c(c2)OCCO3)s1 | 1 | 3 | i | 4 | -9 | -2
COc1cccc(Nc2nc(N)c([N+](=O)[O-])c(N3CCOCC3)n2)c1 | 0 | -1 | -8 | 8 | -3 | -2
SMILES | Mtb betalactam | Mtb UGM inh | Vc quorum ag | MazF activator | Rv3671c inh | FadD28 FP inh
COc1ccc(/C=C(\C#N)C(=O)NCCc2ccccc2)cc1OCc1ccccc1 | 1 | 2 | 0 | 84* | -31 | -4
COC(=O)Cn1c2ccc(OC)cc2c2nc3ccccc3nc21 | -1 | 1 | . | 236* | -8 | -3
O=C(Nc1cccc([N+](=O)[O-])c1)Nc1ccc2c(c1)CCC2 | 0 | 0 | i | 84* | -21 | 6
CC1(C)CC(=O)C=C(NCC(=O)O)C1 | -3 | 0 | -5 | 5 | 2 | -1
CCOC(=O)[C@H]1[C@H]2COc3ccc(Br)cc3[C@H]2N2C(=O)CN(Cc3ccc(C)cc3)C(=O)[C@@]12C | . | . | 0 | 161* | . | -3
O=[N+]([O-])c1ccc(NN=Cc2cccc3ccccc23)nc1 | . | . | -3 | 123* | . | -3
O=[N+]([O-])c1nn(-c2ccc3c(c2)OCCO3)n(O)c1=NCc1ccccc1Cl | 1 | -1 | 1 | 71* | -1 | 0
Cc1ccccc1SCc1noc(C(=O)NCC2CCCO2)c1C(=O)O (stereo not given) | -7 | 3 | 0 | 8 | 5 | -3
O=C(COC(=O)CSc1ccccc1)NC1CCS(=O)(=O)C1 (stereo not given) | . | . | i | 11 | . | 0
CCN(CC)S(=O)(=O)c1ccc(Cl)c(NC(=O)c2cc(Cl)ccc2Cl)c1 | 1 | -2 | 0 | 54* | 14 | 0
Cc1cc(C)cc(N2C(=O)NC(=O)/C(=C\c3cc(C)n(C)c3C)C2=O)c1 | 2 | -4 | 0 | 92* | -4 | -3
Cc1c2ccccc2cc[n+]1CCCS(=O)(=O)[O-] | 7 | -1 | -1 | -9 | 0 | -2
CCOC(=O)C1=C(N)N2C(=O)CSC2=C(C(=O)OC)C1 | -1 | 2 | 60* | -4 | 1 | 0
Cn1cccc1/C=C1\SC(=O)N(c2ccc(O)cc2)C1=O | -10 | -4 | -2 | 262* | 6 | -1
O=C(Nc1ccc(NC(=O)c2cc([N+](=O)[O-])ccc2N2CCOCC2)cc1)c1cccs1 | -7 | 1 | i | 5 | -2 | 12*
CCN(CC)c1ccc(/C=N/NC(=O)c2ccc3nc[nH]c3c2)c(O)c1 | -1 | 2 | -2 | 9 | 35 | 27*
CCCOc1ccc(OCCSc2nnc(N)s2)cc1 | 2 | 3 | -7 | -10 | -17 | -3
Cc1[nH]c2ccccc2c1C(C#N)(C#N)C1C(=O)c2ccccc2C1=O | 24 | -3 | i | 5 | -70 | 18*
COc1cc(Cl)ccc1OC1(C)CCN(Cc2ccc(-c3ccccn3)cc2)C1 (stereo not given) | . | . | -1 | . | . | -2
Cc1ccc(OCC(=O)Nc2ccc(Cl)cc2)c(-n2nc3ccccc3n2)c1 | 10 | -1 | 8 | 69* | -3 | -3
Cc1ccc(NC(=O)CN2C(=O)NC3(CCCC3)C2=O)c(Cl)c1 | -2 | 1 | i | 2 | 6 | -1
O=c1c([N+](=O)[O-])c(NCCN2CCCCCC2)c2ccccc2n1-c1ccccc1 | -4 | -1 | 0 | 5 | -2 | -4
Cn1cccc1/C=C1\CCC/C(=C\c2cccn2C)C1=O | 71 | -4 | -2 | 863* | -36 | -1
c1coc(Cn2nnnc2CN2CCN(C3CCCC3)CC2)c1 | -9 | 1 | -5 | 102* | 3 | 0
Cc1cccc(C)c1NC(=O)COC(=O)c1c2c(nc3ccccc13)/C(=C\c1ccc3c(c1)OCO3)CCC2 | -2 | 19* | 0 | -10 | 3 | -3

Compound activity (PubChem BioAssay)
